Experiment [1] in a line: qHTS assay to identify small molecule antagonists of the thyroid receptor (TR) signaling pathway (AID 743065). Further: series mostly up to about 70 µM; nearly all actives have a fitted effect of over 55% in size. In outline: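 Antagonism measured as loss of luciferase signal in GH3 cells stably carrying a TRE-luciferase reporter, co-treated with compound and T3 (1 nM final) for 23.5 h at 37 C. Viability was read in the same well by CellTiter-Fluor.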
Experiment [2] concerns thyroid hormone receptor (rat, GH3 cells). In words: qHTS assay to identify small molecule agonists of the thyroid receptor (TR) signaling pathway (AID 743066; calls by dose curve). (In general: Quantitative high-throughput screening tests each substance at several concentrations.)
Experiment [3] deals with Estrogen receptor (Homo sapiens) (UniProt P03372). Put plainly: qHTS assay to identify small molecule antagonists of the estrogen receptor alpha (ER-alpha) signaling pathway (AID 743069; active means well fitted curve in the direction sought with a large enough effect in the signal ratio in the repeat runs, not every such curve was filed as active; the % refers to the signal ratio). In short, it runs like this:
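ER-alpha-UAS-bla GripTite HEK293 line; 2% charcoal-stripped FBS overnight; plated, 4 hr 37C/5% CO2; cpd in DMSO + 17beta-estradiol, 18 hr 37C; LiveBLAzer B/G FRET substrate 2 hr RT; fluorescence intensity.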

Experiment [4] can be described thus: qHTS assay to identify small molecule antagonists of the estrogen receptor alpha (ER-alpha) signaling pathway - cell viability counter screen (AID 743074; calls by dose curve;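 further: HEK293 cells carrying ER-alpha-UAS-bla reporter stimulated with 17beta-estradiol; nearly all actives have a fitted effect of over 45% in size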).
The target in experiment [5] is Estrogen receptor (Homo sapiens) (UniProt P03372). In words: qHTS assay to identify small molecule agonists of the estrogen receptor alpha (ER-alpha) signaling pathway (AID 743075; calls by dose curve;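 further: HEK293 GripTite cells with ER-alpha and UAS-driven beta-lactamase reporter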).
Sequence of Estrogen receptor (Homo sapiens) (P03372 whole entry, looked up): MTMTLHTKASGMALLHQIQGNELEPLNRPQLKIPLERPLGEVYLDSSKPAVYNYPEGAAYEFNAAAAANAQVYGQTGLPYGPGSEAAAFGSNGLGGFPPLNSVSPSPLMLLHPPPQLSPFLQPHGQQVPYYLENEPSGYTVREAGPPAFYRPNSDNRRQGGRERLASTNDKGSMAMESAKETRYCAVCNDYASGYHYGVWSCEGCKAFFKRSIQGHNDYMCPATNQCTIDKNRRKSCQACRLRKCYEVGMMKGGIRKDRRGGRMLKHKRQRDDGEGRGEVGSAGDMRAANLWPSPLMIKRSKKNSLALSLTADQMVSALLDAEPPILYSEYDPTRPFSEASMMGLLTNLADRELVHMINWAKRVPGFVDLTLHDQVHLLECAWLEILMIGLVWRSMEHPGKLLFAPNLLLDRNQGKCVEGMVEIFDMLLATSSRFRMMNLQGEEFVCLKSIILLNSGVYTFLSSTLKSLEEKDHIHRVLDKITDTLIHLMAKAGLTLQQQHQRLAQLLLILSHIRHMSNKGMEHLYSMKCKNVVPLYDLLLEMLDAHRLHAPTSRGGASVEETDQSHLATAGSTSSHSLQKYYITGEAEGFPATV
Experiment [6] shares this target. In words: qHTS assay to identify small molecule agonists of the estrogen receptor alpha (ER-alpha) signaling pathway using the BG1 cell line (AID 743079). Further: nearly all actives have a fitted effect of over 20% in size. Further: potency means the concentration at half of the fitted maximal effect.
Experiment [7] in a line: qHTS assay to identify small molecule antagonists of the estrogen receptor alpha (ER-alpha) signaling pathway using the BG1 cell line (AID 743080; calls by dose curve; further: series mostly up to about 70 µM; nearly all actives have a fitted effect of over 25% in size). In short, it runs like this:
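Antagonist mode: compounds in DMSO were pinned onto BG1-Luc-4E2 cells alongside 17beta-estradiol agonist, incubated 21.5 h, and ERE-driven luciferase measured with ONE-Glo. Cytotoxicity was multiplexed using CellTiter-Fluor fluorescence.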

A short description of experiment [8]: qHTS assay to identify small molecule antagonists of the estrogen receptor alpha (ER-alpha) signaling pathway using the BG1 cell line - cell viability counter screen (AID 743081).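 Further: compound given together with 17beta-estradiol as the ER stimulus; series mostly up to about 70 µM; nearly all actives have a fitted effect of over 45% in size.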
In the next experiment the target is Aromatase (Homo sapiens) (UniProt P11511). In words: qHTS assay to identify aromatase inhibitors (AID 743083). Further: series mostly up to about 70 µM; nearly all actives have a fitted effect of over 55% in size.
Sequence of Aromatase (Homo sapiens) (P11511 whole entry, looked up): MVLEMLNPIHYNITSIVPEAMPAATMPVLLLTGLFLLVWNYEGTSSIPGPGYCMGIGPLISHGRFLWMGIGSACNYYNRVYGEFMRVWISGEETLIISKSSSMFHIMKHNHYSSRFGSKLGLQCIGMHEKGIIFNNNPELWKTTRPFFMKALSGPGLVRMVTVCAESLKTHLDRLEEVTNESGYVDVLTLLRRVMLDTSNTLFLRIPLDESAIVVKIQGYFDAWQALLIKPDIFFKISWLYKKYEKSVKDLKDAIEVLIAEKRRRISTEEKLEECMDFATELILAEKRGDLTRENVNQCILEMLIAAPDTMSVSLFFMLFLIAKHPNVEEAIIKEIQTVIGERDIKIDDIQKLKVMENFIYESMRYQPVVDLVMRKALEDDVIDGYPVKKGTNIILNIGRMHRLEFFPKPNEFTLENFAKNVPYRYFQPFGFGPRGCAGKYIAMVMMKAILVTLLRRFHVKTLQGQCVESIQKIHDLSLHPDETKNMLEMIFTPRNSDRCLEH
Experiment [9] is described as follows: qHTS assay to identify aromatase inhibitors - cell viability counter screen (AID 743084).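 Further: cells stimulated with testosterone during compound exposure; nearly all actives have a fitted effect of over 55% in size.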
The target of experiment [10] is Aryl hydrocarbon receptor (Homo sapiens) (UniProt P35869). Put plainly: qHTS assay to identify small molecule that activate the aryl hydrocarbon receptor (AhR) signaling pathway (AID 743085).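 Further: HG2L7.5c1 human HepG2 liver cells with stably integrated DRE-driven firefly reporter; series mostly up to about 70 µM; nearly all actives have a fitted effect of over 15% in size.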 In short, it runs like this: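 AhR agonist activity is inferred from enhanced light output of a DRE-controlled firefly luciferase reporter in HepG2 cells, measured with ONE-Glo following 24 h treatment at 37C.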
Sequence of Aryl hydrocarbon receptor (Homo sapiens) (P35869 whole entry, looked up): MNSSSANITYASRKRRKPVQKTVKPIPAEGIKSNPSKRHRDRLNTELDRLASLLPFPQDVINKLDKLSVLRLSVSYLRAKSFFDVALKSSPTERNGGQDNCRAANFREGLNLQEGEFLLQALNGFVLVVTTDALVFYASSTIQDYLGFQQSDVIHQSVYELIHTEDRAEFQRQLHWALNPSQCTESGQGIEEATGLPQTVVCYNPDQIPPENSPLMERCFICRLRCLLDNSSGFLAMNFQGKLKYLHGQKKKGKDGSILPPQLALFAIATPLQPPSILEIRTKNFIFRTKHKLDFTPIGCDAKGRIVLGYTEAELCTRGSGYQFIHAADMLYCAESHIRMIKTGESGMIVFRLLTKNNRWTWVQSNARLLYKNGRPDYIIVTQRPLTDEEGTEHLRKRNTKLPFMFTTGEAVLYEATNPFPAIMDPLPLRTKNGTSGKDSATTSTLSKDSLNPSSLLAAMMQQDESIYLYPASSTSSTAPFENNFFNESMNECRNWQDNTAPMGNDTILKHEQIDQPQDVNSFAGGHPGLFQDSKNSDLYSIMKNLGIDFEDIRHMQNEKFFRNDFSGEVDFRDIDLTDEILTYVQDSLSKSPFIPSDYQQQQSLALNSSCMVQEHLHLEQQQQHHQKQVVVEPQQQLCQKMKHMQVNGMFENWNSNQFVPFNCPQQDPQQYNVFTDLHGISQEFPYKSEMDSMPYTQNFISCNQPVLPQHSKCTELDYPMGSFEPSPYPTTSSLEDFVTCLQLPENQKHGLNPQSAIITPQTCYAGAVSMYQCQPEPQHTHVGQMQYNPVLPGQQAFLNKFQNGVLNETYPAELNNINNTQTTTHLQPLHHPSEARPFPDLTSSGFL

A short description of experiment [11]: qHTS assay to identify small molecule that activate the aryl hydrocarbon receptor (AhR) signaling pathway - cell viability counter screen (AID 743086).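 Further: HepG2 liver cells carrying the AhR DRE luciferase reporter; series mostly up to about 70 µM; nearly all actives have a fitted effect of over 45% in size.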 In short, it runs like this:
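Cytotoxicity counter screen: CellTiter-Fluor signal (30 min, 37 C) in 4000 HepG2 cells/well carrying the DRE-luciferase reporter, following 24 h compound exposure at 37 C.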

For experiment [12], the target named is Peroxisome proliferator-activated receptor gamma (Homo sapiens) (UniProt P37231). In words: qHTS assay to identify small molecule agonists of the peroxisome proliferator-activated receptor gamma (PPARg) signaling pathway (AID 743094; active means well fitted activation curve with a large enough effect in the signal ratio in the repeat runs, not every such curve was filed as active; the % refers to the signal ratio). In outline: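 Compounds dissolved in DMSO were added to PPARg UAS-bla HEK293H cells for 17 h at 37C, and reporter expression was quantified by fluorescence intensity after 1 h with LiveBLAzer B/G FRET substrate.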
Sequence of Peroxisome proliferator-activated receptor gamma (Homo sapiens) (P37231 whole entry, looked up): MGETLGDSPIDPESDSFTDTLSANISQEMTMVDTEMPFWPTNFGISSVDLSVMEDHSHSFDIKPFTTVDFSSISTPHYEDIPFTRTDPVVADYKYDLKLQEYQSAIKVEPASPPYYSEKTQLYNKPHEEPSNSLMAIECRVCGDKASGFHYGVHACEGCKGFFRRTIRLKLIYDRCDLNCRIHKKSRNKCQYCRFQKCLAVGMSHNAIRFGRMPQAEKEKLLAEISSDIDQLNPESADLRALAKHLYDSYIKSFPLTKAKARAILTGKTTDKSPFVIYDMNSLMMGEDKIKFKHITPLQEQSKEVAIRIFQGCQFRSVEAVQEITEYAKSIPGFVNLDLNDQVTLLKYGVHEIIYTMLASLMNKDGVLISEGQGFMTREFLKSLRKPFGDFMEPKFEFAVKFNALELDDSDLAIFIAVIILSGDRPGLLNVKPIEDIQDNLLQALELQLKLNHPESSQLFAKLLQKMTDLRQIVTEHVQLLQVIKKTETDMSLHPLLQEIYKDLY

The nature of experiment [13]: qHTS assay to identify small molecule antagonists of the peroxisome proliferator-activated receptor gamma (PPARg) signaling pathway - cell viability counter screen (AID 743194). Further: nearly all actives have a fitted effect of over 55% in size. In outline:
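Viability was measured as CellTiter-Glo luminescence in GeneBLAzer PPARg UAS-bla HEK293H cells. These cells had been exposed 17 h at 37 C to compounds together with rosiglitazone at 50 nM final, with the beta-lactamase readout taken in the same wells.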

Experiment [14] in a line: qHTS assay for small molecule agonists of the antioxidant response element (ARE) signaling pathway (AID 743202; active means well fitted activation curve with a large enough effect in the signal ratio in the repeat runs, not every such curve was filed as active; the % refers to the signal ratio). In short, it runs like this: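 Quantitative high-throughput format in HepG2 cells bearing an integrated ARE-beta-lactamase reporter. Compound exposure lasted 16 h at 37 C, and fluorescence was read 2 h after adding LiveBLAzer B/G substrate at room temperature.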

Experiment [15] in a line: qHTS assay for small molecule agonists of the antioxidant response element (ARE) signaling pathway - cell viability counter screen (AID 743203; calls by dose curve; further: nearly all actives have a fitted effect of over 55% in size). In outline:
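Following 16 hrs of compound treatment at 37C, HepG2 cells with an ARE-controlled beta-lactamase gene were lysed with CellTiter-Glo. Luminescence was read after 30 min at room temperature.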

The nature of experiment [16]: qHTS assay for small molecule activators of the heat shock response signaling pathway - cell viability counter screen (AID 743209). Further: nearly all actives have a fitted effect of over 50% in size. In outline:
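Readout: CellTiter-Glo luminescence, 30 min at room temperature. System: HSE-bla HeLa cells, 1500/well, plated overnight. Treatment: compounds in DMSO, 5 h at 37 C.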

The nature of experiment [17]: qHTS assay for small molecule activators of the heat shock response signaling pathway (AID 743210; active means well fitted activation curve with a large enough effect in the signal ratio in the repeat runs, with a control signal flat, not every such curve was filed as active; the % refers to the signal ratio;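 further: HeLa cells with beta-lactamase reporter driven by heat shock elements; series mostly up to about 63 µM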). In outline: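 HeLa HSE-bla cells, overnight plating; cpd in DMSO 5 h, 37 C; LiveBLAzer B/G FRET substrate 2.5 h RT; fluorescence intensity read.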
Experiment [18] can be described thus: qHTS assay to identify small molecule agonists of the peroxisome proliferator-activated receptor delta (PPARd) signaling pathway - cell viability counter screen (AID 743211). Further: nearly all actives have a fitted effect of over 55% in size. In outline: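 qHTS cell viability: PPARd-bla HEK293H; 17 h cpd, 37C; CellTiter-Glo, luminescence at 30 min RT.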
In experiment [19] the target is Peroxisome proliferator-activated receptor gamma (Homo sapiens) (UniProt P37231). In words: qHTS assay to identify small molecule antagonists of the peroxisome proliferator-activated receptor gamma (PPARg) signaling pathway (AID 743191; calls by dose curve; further: series mostly up to about 63 µM; nearly all actives have a fitted effect of over 30% in size). In short, it runs like this: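 Beta-lactamase reporter under UAS control in HEK293H PPARg-bla cells; compound treatment 17 h at 37C. Read-out: fluorescence intensity after 1 h room-temperature incubation with LiveBLAzer B/G FRET substrate.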

Results filed as inconclusive are left out. Activity calls are given as the source filed them. Unless noted, the call rests on the fitted dose curve; in most records, active means well fitted curve in the direction sought with a large enough effect in the repeat runs; inconclusive means weak or mixed curves; inactive means no such curve, though single readings can be large; an effect the other way counts as inactive or inconclusive.

As to `CN(C)C(=O)Oc1cccc([N+](C)(C)C)c1`, the Potency entry in experiment [1], in experiment [3], in experiment [4], in experiment [5], in experiment [6] and in experiment [7] was “inactive” each time. In addition, the Potency entry in experiment [9], in [10], in experiment [11], in experiment [12] and in [14] was “inactive” in each case. Also, the molecule was classed as inactive (in experiment [2]; in [8]; in the experiment with Aromatase (Homo sapiens); in experiment [13]; in [15]; in [16]). For the same molecule, the outcome in experiment [17] and in experiment [18] was inactive.

In the case of `CC(C)(CCC(=O)O)C(=O)O`, the Potency result in [1], in experiment [3], in experiment [4], in [5], in experiment [6] and in experiment [7] was “inactive” throughout. The Potency entry in [9], in [10], in experiment [11] and in experiment [12] was “inactive” each time. The call (in experiment [2]; in [8]; in the experiment with Aromatase (Homo sapiens); in experiment [13]; in experiment [15]; in [17]) was inactive. The call in [18] was inactive.

`C=COC(=O)C(C)(CC)CCC(C)C` (configuration not stated): the Potency result in experiment [1], in [3], in experiment [5], in [6], in experiment [7] and in [9] was “inactive” in each case. Moreover, the Potency entry in experiment [10], in experiment [11], in [12], in [19] and in experiment [14] was “inactive” each time. Besides, the call (in experiment [2]; in [8]; with Aromatase (Homo sapiens); in experiment [13]; in experiment [16]; in experiment [17]) was inactive. In addition, in experiment [18], the molecule was called inactive.

`CC(=O)N1C[C@H](O)C[C@H]1C(=O)O`: the Potency result in experiment [1], in [3], in experiment [4], in [7], in experiment [9] and in experiment [10] was “inactive” throughout. In addition, the Potency entry in [11] and in experiment [14] was “inactive” each time. Also, the molecule was classed as inactive (in experiment [2]; in experiment [8]; with Aromatase (Homo sapiens); in [13]; in [15]; in experiment [16]). Further, the outcome in experiment [17] and in experiment [18] was inactive. Moreover, the Potency in [6] is 10.6 µM (active).

Consider `CCOc1ccc2nc(S(N)(=O)=O)sc2c1`, for which the Potency entry in experiment [1], in experiment [3], in experiment [4], in experiment [5], in [9] and in [11] was “inactive” each time. Besides, the Potency result in experiment [12] is “inactive”. Further, the call (in experiment [2]; in experiment [8]; with Aromatase (Homo sapiens); in [13]; in experiment [16]; in experiment [17]) was inactive. Moreover, the molecule was called inactive in experiment [18].

For the molecule `[K+]`, the Potency result in experiment [1], in experiment [3], in experiment [4], in experiment [5], in experiment [6] and in experiment [7] was “inactive” in each case. Further, the Potency entry in experiment [9], in experiment [10] and in [11] was “inactive” in each case. The call (in [2]; in experiment [8]; with Aromatase (Homo sapiens); in experiment [13]; in [15]; in experiment [16]) was inactive. The result in experiment [17] and in experiment [18] was inactive.

`CC(=O)c1ccc2ccccc2c1`: the Potency entry in experiment [1], in experiment [4], in [5], in experiment [6], in experiment [7] and in [9] was “inactive” each time. Moreover, the Potency result in [10], in experiment [11], in experiment [12] and in experiment [19] was “inactive” throughout. Further, the molecule was called inactive (in [2]; in experiment [8]; in the experiment with Aromatase (Homo sapiens); in [13]; in [16]; in [17]). For the same molecule, the molecule was called inactive in experiment [18].

Consider `CC1=CCC(O)(C(C)C)CC1` (configuration not stated), for which the Potency entry in experiment [1], in [3], in experiment [4], in [5], in experiment [7] and in experiment [9] was “inactive” in each case. The Potency entry in experiment [10], in experiment [11], in [12], in experiment [19] and in [14] was “inactive” in each case. Moreover, the call (in [2]; in experiment [8]; with Aromatase (Homo sapiens); in experiment [13]; in experiment [16]; in [17]) was inactive. In addition, the molecule was called inactive in [18].

The record behind these values is PubChem BioAssay (Tox21).
